According to PubChem BioAssay:
Active and inactive are the calls of the source.

Tests used:
[1] = E. coli DRC41 culture turbidity changes, primary screen, E. coli filamentation inducer project, strain DRC41, OD650, 48 h (AID 1152);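 also: E. coli MC1000 strain DRC41 lacking acrAB efflux pump and sulA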; conditions: E. coli DRC41 (acrAB sulA), higher = more signal, called active from +8 up or from −8 down
[2] = small-molecule binders of probe aLefty1, primary screen, biochemical, small-molecule microarray, 635/667 nm fluorescence (AID 1153); conditions: higher = more signal;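 also: score merges spot fluorescence with signal-to-noise ratio from the scanned slide images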
[3] = PSAC antagonists in infected red cells, primary screen, cell-based, P. falciparum Indochina, OD700, 1 h (AID 1154); conditions: P. falciparum Indochina infected RBC osmotic lysis, higher = more signal, called active from +8 up or from −8 down
[4] = PSAC antagonists in infected red cells, primary screen, cell-based, P. falciparum Indochina, OD700, 2 h (AID 1155);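 also: lysis reports solute entry through the parasite surface anion channel PSAC; channel blockers reduce lysis of infected cells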; conditions: P. falciparum Indochina infected erythrocytes, osmotic lysis OD700; higher = more signal, called active from +8 up or from −8 down
[5] = osmotic lysis modulators in infected erythrocytes, primary screen, PSAC antagonist project, cell-based, P. falciparum Indochina, OD700, 3 h (AID 1156); conditions: higher = more signal, called active from +8 up or from −8 down
[6] = PSAC antagonists in infected red cells, primary screen, cell-based, P. falciparum Indochina, OD700, 18 h (AID 1157); conditions: P. falciparum Indochina infected erythrocytes, osmotic lysis OD700, 18 h; higher = more signal, called active from +8 up or from −8 down
[7] = modulators of S6 phosphorylation in cells, primary screen, cell-based, A549, cytoblot, luminescence, serum-stimulated (AID 1158); conditions: A549 phospho-S6 cytoblot, 5 h, higher = more signal;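 also: serum-stimulated A549 lung adenocarcinoma cells; signal is phosphorylated S6 detected by cytoblot immunostaining with HRP secondary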
[8] = molecular target: NADPH oxidase 2 (Homo sapiens) (UniProt P04839); assay: NOX2-dependent H2O2 signal modulators, primary screen, NOX inhibitor project, cell-based, HEK293-NOX2, PMA-stimulated, Amplex Red fluorescence (AID 1159); conditions: 45 min, higher = more signal, called active from +8 up or from −8 down; also: test concentration not given here
[9] = molecular target: NADPH oxidase 4 (Homo sapiens) (UniProt Q9NPH5); assay: NOX4-dependent H2O2 signal modulators, primary screen, NOX inhibitor project, cell-based, HEK293-NOX4, tetracycline-induced, Amplex Red fluorescence (AID 1160); conditions: 45 min, higher = more signal, called active from +8 up or from −8 down
[10] = molecular target: NADPH oxidase 5 (Homo sapiens) (UniProt Q96PH1); assay: NOX5-dependent H2O2 signal modulators, primary screen, NOX inhibitor project, cell-based, HEK293-NOX5, Amplex Red fluorescence (AID 1161); conditions: HEK293-NOX5, ionomycin, 45 min, higher = more signal
[11] = A549 cell viability effects, profiling panel, calcein-AM fluorescence, 48 h, basal (AID 1162); conditions: higher = more signal; also: test concentration not given here
[12] = adipocyte viability effects, profiling panel, cell-based, 3T3-L1 adipocytes, calcein-AM fluorescence, 48 h, basal (AID 1163); conditions: 3T3-L1 adipocytes viability, higher = more signal; also: test concentration not given here
[13] = HepG2 cell viability effects, profiling panel, calcein-AM fluorescence, 48 h, basal (AID 1164); conditions: higher = more signal; also: test concentration not given here
[14] = MM1S cell viability effects, profiling panel, calcein-AM fluorescence, 48 h, basal (AID 1165); conditions: higher = more signal;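 also: viability of MM1S multiple myeloma cells under basal unstimulated conditions; test concentration not given here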
[15] = basal RPMI8226 viability, no added stimulus, profiling panel, cell-based, calcein-AM fluorescence, 48 h, PK04 Diversity Set (AID 1166); conditions: RPMI8226 myeloma viability, higher = more signal;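 also: cells grown under basal conditions without added stimulus; test concentration not given here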
[16] = basal HepG2 mitochondrial membrane potential changes, profiling panel, cell-based, JC-1 fluorescence, 24 h, 100 nL compound (AID 1167); conditions: higher = more signal; also: test concentration not given here
[17] = basal 3T3-L1 adipocyte mitochondrial potential changes, profiling panel, cell-based, JC-1 fluorescence, 3T3-L1 adipocytes, 24 h, 100 nL compound (AID 1168); conditions: JC-1 mitochondrial fluorescence, higher = more signal, called active from +8 up or from −8 down; also: test concentration not given here
[18] = basal RPMI8226 mitochondrial membrane potential changes, profiling panel, cell-based, JC-1 fluorescence, 24 h, 100 nL compound (AID 1169); conditions: RPMI8226 myeloma, JC-1 mitochondrial potential fluorescence, higher = more signal; also: test concentration not given here
[19] = basal MM1S mitochondrial membrane potential changes, profiling panel, cell-based, JC-1 fluorescence, 24 h, 100 nL compound (AID 1170); conditions: higher = more signal; also: test concentration not given here
[20] = A549 lung cancer cell viability effects, profiling panel, resazurin fluorescence, 24 h, PK04 Diversity Set (AID 1171); conditions: higher = more signal, called active from +8 up or from −8 down; also: test concentration not given here

NADPH oxidase 4 (Homo sapiens), sequence (Q9NPH5 whole entry, looked up): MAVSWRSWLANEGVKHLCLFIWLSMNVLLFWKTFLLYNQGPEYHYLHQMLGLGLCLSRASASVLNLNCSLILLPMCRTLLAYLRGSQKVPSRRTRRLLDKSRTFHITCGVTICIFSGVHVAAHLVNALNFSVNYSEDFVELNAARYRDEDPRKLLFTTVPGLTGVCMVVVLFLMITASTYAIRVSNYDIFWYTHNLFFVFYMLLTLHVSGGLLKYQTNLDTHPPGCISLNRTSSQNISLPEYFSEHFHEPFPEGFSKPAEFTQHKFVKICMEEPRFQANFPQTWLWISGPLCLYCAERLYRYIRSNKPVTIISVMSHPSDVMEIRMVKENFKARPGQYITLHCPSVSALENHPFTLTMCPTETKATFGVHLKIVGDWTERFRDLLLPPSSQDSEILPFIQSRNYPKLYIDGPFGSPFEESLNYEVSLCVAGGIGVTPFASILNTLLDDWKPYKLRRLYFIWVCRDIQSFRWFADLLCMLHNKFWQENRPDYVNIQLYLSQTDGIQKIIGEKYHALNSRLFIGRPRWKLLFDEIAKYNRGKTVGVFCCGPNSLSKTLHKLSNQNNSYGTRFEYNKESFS
NADPH oxidase 2 (Homo sapiens), sequence (P04839 whole entry, looked up): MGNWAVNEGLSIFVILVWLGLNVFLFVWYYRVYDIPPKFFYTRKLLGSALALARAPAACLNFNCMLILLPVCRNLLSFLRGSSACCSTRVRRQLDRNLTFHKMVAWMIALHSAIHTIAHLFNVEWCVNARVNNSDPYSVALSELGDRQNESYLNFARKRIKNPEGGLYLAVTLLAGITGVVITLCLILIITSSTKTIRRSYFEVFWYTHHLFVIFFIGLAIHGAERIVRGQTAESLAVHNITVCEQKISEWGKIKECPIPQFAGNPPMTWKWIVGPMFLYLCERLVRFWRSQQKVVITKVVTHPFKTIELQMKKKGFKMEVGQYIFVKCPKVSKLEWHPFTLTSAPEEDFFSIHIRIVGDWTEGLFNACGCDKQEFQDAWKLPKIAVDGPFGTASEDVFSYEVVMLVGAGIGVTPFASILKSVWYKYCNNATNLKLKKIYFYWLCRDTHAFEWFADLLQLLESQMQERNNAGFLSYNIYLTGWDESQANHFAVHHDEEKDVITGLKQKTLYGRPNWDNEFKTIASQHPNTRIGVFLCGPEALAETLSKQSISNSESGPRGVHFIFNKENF
NADPH oxidase 5 (Homo sapiens), sequence (Q96PH1 whole entry, looked up): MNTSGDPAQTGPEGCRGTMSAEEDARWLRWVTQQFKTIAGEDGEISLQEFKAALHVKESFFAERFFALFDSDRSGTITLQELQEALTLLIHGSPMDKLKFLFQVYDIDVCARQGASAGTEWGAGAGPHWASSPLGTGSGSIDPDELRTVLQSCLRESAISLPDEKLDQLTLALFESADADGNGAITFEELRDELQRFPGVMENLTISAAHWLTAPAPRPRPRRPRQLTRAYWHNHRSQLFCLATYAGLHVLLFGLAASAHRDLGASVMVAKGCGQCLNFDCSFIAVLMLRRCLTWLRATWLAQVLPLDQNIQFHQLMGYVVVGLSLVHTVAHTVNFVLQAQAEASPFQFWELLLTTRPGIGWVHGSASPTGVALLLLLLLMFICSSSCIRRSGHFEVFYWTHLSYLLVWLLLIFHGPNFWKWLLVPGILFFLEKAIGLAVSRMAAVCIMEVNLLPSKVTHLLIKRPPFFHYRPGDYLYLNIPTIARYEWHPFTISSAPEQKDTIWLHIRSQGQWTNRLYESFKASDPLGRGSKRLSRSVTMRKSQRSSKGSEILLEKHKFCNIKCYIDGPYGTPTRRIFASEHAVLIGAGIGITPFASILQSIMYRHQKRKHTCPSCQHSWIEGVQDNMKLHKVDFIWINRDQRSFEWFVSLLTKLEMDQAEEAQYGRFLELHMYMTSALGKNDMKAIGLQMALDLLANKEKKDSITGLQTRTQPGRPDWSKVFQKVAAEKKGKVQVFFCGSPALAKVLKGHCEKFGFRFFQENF

| SMILES | z-score [1] | composite z-score [2] | z-score [3] | z-score [4] | z-score [5] | z-score [6] | z-score [7] | z-score [8] | z-score [9] | z-score [10] | z-score [11] | z-score [12] | z-score [13] | z-score [14] | z-score [15] | z-score [16] | z-score [17] | z-score [18] | z-score [19] | z-score [20] |
| --- | --- | --- | --- | --- | --- | --- | --- | --- | --- | --- | --- | --- | --- | --- | --- | --- | --- | --- | --- | --- |
| C[C@H]1CC[C@H]2C(=O)O[C@H](CO)CN2[C@@H]1c1ccc(Br)cc1 | -0.0016 (inactive) | 0.0012 | 1.51 (inactive) | 0.939 (inactive) | 0.0454 (inactive) | 0.49 (inactive) | -0.337 | -0.431 (inactive) | -0.191 (inactive) | -0.489 | 0.889 | -0.214 | 0.547 | 0.349 | -0.73 | 0.0194 | -0.526 (inactive) | 0.301 | -0.434 | 0.581 (inactive) |
| CC1(C)O[C@H]2O[C@H]([C@H](O)CON=C3[C@H]4CCn5c(=O)n(-c6ccccc6)c(=O)n5[C@H]4[C@H](O)[C@@H]4O[C@H]34)[C@H](O)[C@H]2O1 | -0.169 (inactive) | -0.0375 | 0.246 (inactive) | 0.282 (inactive) | 0.267 (inactive) | 0.343 (inactive) | -0.693 | 0.197 (inactive) | 0.0828 (inactive) | -0.47 | -0.359 | 0.104 | -0.0631 | 0.112 | 0.279 | -0.494 | -1.12 (inactive) | 0.438 | 0.223 | 0.065 (inactive) |
| COc1ccc(COC(=O)NN=C2C[C@@H](O)[C@@H](O)[C@@H]3[C@@H]4C(=O)N(Cc5ccc6c(c5)OCO6)C(=O)[C@@H]4CC[C@H]23)cc1 | 0.701 (inactive) | 0.781 | 15.7 (active) | 2.17 (inactive) | 0.18 (inactive) | 0.845 (inactive) | 0.767 | -0.657 (inactive) | 0.186 (inactive) | 0.138 | -0.0897 | -0.243 | 0.53 | 0.311 | -0.0157 | 0.301 | -0.339 (inactive) | 0.0307 | -0.825 | -0.0129 (inactive) |
| CC(CCC(=O)OC[C@H]1O[C@H](C#Cc2ccccc2)C=C[C@@H]1Oc1ccc(C)cc1)=NOC[C@@H](C)[C@H](OCc1ccccc1)C(C)C | -0.321 (inactive) | -0.378 | 0.551 (inactive) | 0.498 (inactive) | 0.901 (inactive) | 0.392 (inactive) | -0.0916 | 1.21 (inactive) | 1.16 (inactive) | 0.919 | -0.284 | 0.0487 | -0.489 | -1.44 | 0.164 | -0.043 | -1.77 (inactive) | 1.06 | -0.327 | 0.865 (inactive) |
| COC(=O)[C@@H]1CC[C@H](C)[C@@H](c2ccc(Br)cc2)N1C(=O)C(F)(F)F | -0.643 (inactive) | -0.103 | 1.08 (inactive) | -0.0008 (inactive) | 0.266 (inactive) | 0.2 (inactive) | -0.56 | 0.301 (inactive) | 0.467 (inactive) | 0.18 | -0.0701 | -0.0882 | -0.434 | -1.24 | 0.468 | 0.399 | 0.0984 (inactive) | 0.508 | 0.554 | 0.839 (inactive) |
| CCN1C(=O)[C@H]2[C@H]3[C@H](O)[C@H](O)CC(=NOCC[C@@H]4C=C[C@H](OC(C)=O)[C@@H](COC(C)=O)O4)[C@@H]3CC[C@H]2C1=O | -0.405 (inactive) | -0.125 | 0.422 (inactive) | 0.329 (inactive) | -0.376 (inactive) | 0.44 (inactive) | -0.401 | 0.0899 (inactive) | -0.0656 (inactive) | 0.859 | 1.03 | -0.286 | -0.296 | 0.0566 | -0.727 | -0.301 | -0.132 (inactive) | 0.572 | -0.306 | -0.774 (inactive) |
| CC(C)[C@@H](OCc1ccccc1)[C@H](C)C=NO[C@H](C)c1cn([C@@H]2COC[C@H]2O)nn1 | 0.112 (inactive) | -0.111 | 0.551 (inactive) | -0.119 (inactive) | -0.541 (inactive) | 0.172 (inactive) | -0.995 | 0.542 (inactive) | 0.827 (inactive) | 0.704 | 0.569 | -0.478 | -0.0131 | 0.0238 | -0.0081 | -0.479 | -0.98 (inactive) | 0.608 | -0.601 | -0.516 (inactive) |
| O=C1[C@H]2[C@H]3[C@H](O)[C@H](O)CC(=NO[C@@H]4O[C@H](CO)[C@@H](O)[C@H](O)[C@H]4O)[C@H]3CC[C@H]2C(=O)N1C[C@@H]1CCCO1 | 0.819 (inactive) | -0.0054 | 0.651 (inactive) | 0.544 (inactive) | 0.0197 (inactive) | 0.353 (inactive) | -0.164 | -2.4 (inactive) | 0.513 (inactive) | 0.488 | 0.676 | -0.568 | 0.184 | 0.7 | 0.269 | 0.607 | 0.572 (inactive) | 0.39 | -1.13 | -0.6 (inactive) |
| CCN1C(=O)[C@H]2[C@H]3[C@H](O)[C@H](O)CC(=NO[C@H](C)c4cn([C@H](CO)Cc5ccccc5)nn4)[C@@H]3CC[C@H]2C1=O | -0.238 (inactive) | -0.323 | 0.334 (inactive) | 0.15 (inactive) | -0.0073 (inactive) | 0.123 (inactive) | -0.598 | 0.384 (inactive) | 0.293 (inactive) | -0.116 | 1.01 | -0.922 | 0.211 | -0.824 | 0.065 | -0.471 | -1.16 (inactive) | 0.271 | -0.343 | -1.13 (inactive) |
